Screening data as filed in PubChem.
An excerpt weighted towards active compounds, which were near 19% of everything screened.
IL1B secr inh: inhibitors of inflammasome signaling (IL-1 beta secretion) | THP-1 LPS/ATP IL-1B secretion, AlphaLISA, 16 h; stronger effect = lower value | activity change, % at 57.5 µM | 360,000 tested, 4.7% active; in the data active = activity change below about -50%; inconclusive = mostly about -30% to -49%; note: % is set by controls: 0 for no effect and ±100 for the full control effect
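THP-1 cells pretreated 1 hr with compounds (up to 57.5 uM final), then stimulated with LPS (250 ng/mL final) plus ATP (1.25 mM final); secreted IL-1B measured by AlphaLISA after 16 hr, decreased signal indicating inhibition.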
BCR signal inh: inhibitors of chronic active B-cell receptor signaling | ABC-DLBCL IkBa-CBG/CBR reporter, luminescence ratio, 4 h | Potency, µM (doses to about 46.1 µM), inactives show top-dose activity change, negative = inhibition, most hits filed as inhibitors | 340,000 tested, 0.05% active; active = well fitted inhibition curve with a large enough effect in the signal ratio, with a control signal flat, not every such curve was filed as active; inconclusive = small, poorly fitted or top-dose-only effect, or effect the other way, or a change in a side signal; the % refers to the signal ratio;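 note: potency is the fitted concentration of half-maximal effect; plate controls were basal doxycycline-induced cells for no effect and cells given 10 µM MG132 for full effect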
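TMD8 human ABC-DLBCL cells with doxycycline-inducible IκBα–green luciferase fusion and unfused red luciferase, in 0.5% FBS medium; compounds up to 46 uM, 4 h at 37C. Green/red luminescence ratio, filter-overlap corrected, fitted to concentration-response curves.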
MCF10A rerep: inducers of DNA re-replication in MCF 10A breast cells. MCF 10A DNA re-replication, Hoechst nuclear intensity, 48 h. Potency, µM (series often up to 46.1 µM), for inactives: at the highest dose activity, positive = re-replication, hits mostly activators. 350,000 tested, 2.9% active; note: potency is the fitted concentration of half-maximal effect; % of control where 0% means no effect; nearly all actives have a fitted effect of over 50% in size
SW480 rereplic: inducers of DNA re-replication in SW480 colon cancer cells | SW480 DNA re-replication, Hoechst DNA content imaging, 48 h | Potency, µM (titrated, usually from 46.1 µM), for inactives: at the top dose re-replication activation, actives largely listed as activators | 340,000 tested, 1.8% active | AID 624297; note: potency is the fitted concentration of half-maximal effect; % of control where 0% means no effect; nearly all actives have a fitted effect of over 55% in size
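250 cells/well; 23 nL cpd via pin tool; 48 hr, 37 C, 5% CO2; Hoechst 40 min; imager read of total nuclear intensity, ex 405/em 500-530 nm.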
DT40 TDP1 CPT: DT40-hTDP1 cell growth loss with CPT | chicken DT40 Tdp1-/-;hTDP1 cells + 20 nM CPT, ATP luminescence, 48 h | Potency, µM (titrated, usually from 46.2 µM), without a hit: at the highest dose activity change, negative = growth inhibition, hits mostly inhibitors | 420,000 tested, 12% active | AID 686979; note: potency is the fitted concentration of half-maximal effect; % is set by controls: 0 for no effect and ±100 for the full control effect; nearly all actives have a fitted effect of over 55% in size
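Chicken DT40 Tdp1-/- cells complemented with human TDP1, 400 cells/well, exposed to compounds plus 20 nM camptothecin for at least 48 h at 37 C; viability read as ATP content by CellTiter-Glo luminescence.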
TDP1 cell noCPT: qHTS for Inhibitors of human tyrosyl-DNA phosphodiesterase 1 (TDP1): qHTS in cells in absence of CPT; DT40 Tdp1-/- hTDP1 cells, no CPT, ATP luminescence, 48 h; Potency, µM (titrated, usually from 46.2 µM), for the others: top-dose activity change, negative = growth inhibition, most hits filed as inhibitors; 420,000 tested, 15% active; note: potency is the fitted concentration of half-maximal effect; % is set by controls: 0 for no effect and ±100 for the full control effect; nearly all actives have a fitted effect of over 55% in size
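Stably hTDP1-transfected Tdp1-null chicken DT40 cells were treated with library compounds minus camptothecin and grown for at least 48 hr at 37 °C, after which cellular ATP was quantified by luminescence.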
Active calls of the source: *; ? = inconclusive; / = not tested or not shown; ! = a repeat was not active. Unless noted, calls come from the whole dose curve; as a rule, active = well fitted curve in the direction sought with a large enough effect; inconclusive = small, poorly fitted or top-dose-only effect, or another doubt; inactive = no such curve, though single readings can be large; an effect the other way counts as inactive or inconclusive.

SMILES | IL1B secr inh | BCR signal inh | MCF10A rerep | SW480 rereplic | DT40 TDP1 CPT | TDP1 cell noCPT
O=C(N/N=C/c1ccc(C(F)(F)F)cc1)c1ccncc1 | 3.8 | 0.2% | ? | -1.8% | 7.1% | 4.8%
CC1CCCCN1Cc1c[nH]c2ccccc12 (configuration not stated) | -9.9 | ? | 4.4% | -9.9% | 4.11µM* | 7.31µM*
O=c1[nH]c(O)c(N=Nc2cc([N+](=O)[O-])ccc2O)c(=O)[nH]1 | 0.8 | 8.3% | -28.0% | -19.3% | -6.8% | -27.1%
COc1ccc(NC2=NC(C)(C)CS2)cc1 | -54.5* | 10.0% | 5.0% | -0.4% | -3.7% | 14.9%
Cc1ccc(Cn2cccc(C(=O)Nc3cc(C)on3)c2=O)cc1 | / | ? | / | / | -23.6% | -5.4%
Cc1cccc(CN2CCc3nc(N4CCN(c5ccccn5)CC4)ncc3C2)c1 | / | / | / | / | 14.6µM* | 10.3µM*
COP(=O)(OC)C(NC(C)=O)C(Cl)(Cl)Cl (configuration not stated) | -4.3 | -10.9% | -48.3% | -1.4% | 21.6% | ?
Cc1ccc(C[n+]2c(-c3ccc(C)cc3)cc(-c3ccc(C)cc3)cc2-c2ccc(C)cc2)cc1 | -110.9* | ? | 23.1µM* | ? | 0.92µM* | 0.581µM*
Cc1nc2ccccc2n1C1CCN(Cc2nnnn2CCc2ccccc2)CC1 | ? | ? | 9.3% | -1.7% | ? | ?
COc1ccc(OCC(=O)N2CCN(Cc3nc4cc([N+](=O)[O-])ccc4n3C)CC2)cc1 | -7.9 | -4.2% | 2.2% | -3.0% | 14.6µM* | ?
Cc1cc(OCC(=O)NCc2ccncc2)c2c3c(c(=O)oc2c1)CCCC3 | -0.8 | 3.4% | 1.0% | -23.8% | ? | ?
Cc1csc(=N)n1Cc1ccccc1 | -0.8 | -0.2% | -5.2% | / | -3.9% | 1.5%
COc1cc(OC)c2c(c1)OC(c1ccc(OC)c(OC)c1)C(O)C2 (configuration not stated) | / | / | / | / | -28.8% | -25.6%
c1ccc2c(CCN3CCCCC3)c[nH]c2c1 | -12.3 | / | / | / | -13.7% | -0.1%
Cc1[nH]c2ccccc2c1CCNCc1cccnc1 | -4.9 | -8.2% | -4.1% | 5.0% | 3.0% | -2.0%
C[N+]1(CCF)[C@@H]2CC[C@H]1CC(OC(=O)C(O)(c1ccccc1)c1ccccc1)C2 (some centres not stated) | / | / | / | / | 11.0% | -2.2%
C=CCn1c(O)c(C(CC)=Nc2cccc(C(F)(F)F)c2)c(=O)[nH]c1=O | 17.3 | 2.0% | 0.3% | -4.5% | 17.4% | 9.6%
COCCOC(=O)c1c(N)n(Cc2ccc(OC)cc2)c2nc3ccccc3nc12 | -26.3 | ? | 5.1% | 20.2% | ? | 20.6µM*
c1ccc2c(c1)Sc1ccccc1N2CC1CN2CCC1CC2 (configuration not stated) | -24.2 | ? | -13.6% | 12.0% | 2.66µM*! | 6.68µM*
Cc1ccc(C(C#N)=Cc2ccc3c(c2)OCO3)cc1 | 10.5 | / | / | / | ? | 11.6µM*
O=c1c2ccccc2sn1-c1ccc(Cl)cc1 | -105.5* | / | / | / | 2.06µM* | 1.84µM*
CCCCN1C(=O)NC(=O)C2(Cc3c(nc4c(C)cccn4c3=O)N3CCc4ccccc4C32)C1=O (configuration not stated) | 26.2 | ? | ? | ? | 20.6µM* | 16.4µM*
CCOc1cc2c(cc1OCC)-n1cccc1C(c1ccc(OC)c(OC)c1)NC2 (configuration not stated) | ? | -8.7% | ? | 1.6% | ? | ?
O=[N+]([O-])c1cnc[nH]1 | -5.6 | -0.3% | 3.5% | -15.6% | -9.1% | -3.7%
CC(C)N(CC(O)c1cccc([N+](=O)[O-])c1)C(C)C (configuration not stated) | 10.2 | -16.6% | 15.1% | 1.7% | 5.8% | -13.3%
Cc1ccc2c(c1)C1CN(C)CCC1N2C(=O)c1cccnc1Cl (configuration not stated) | 40.4 | -0.3% | -3.4% | -4.5% | -14.3% | -22.0%
COc1ccc(NC2=NCC(C)S2)cc1 (configuration not stated) | -15.3 | ? | -10.9% | ? | 15.7% | 11.1%
